The record followed here is PubChem BioAssay (NCATS).

Records with an inconclusive call do not appear. Calls of active or inactive are those of the source. Calls follow the shape of the full dose curve.
Potency is read from the fitted curve at half-maximal effect.

The nature of the test: Cell Viability - MRC5 (AID 434).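 Also: potency reflects cytotoxicity seen as loss of intracellular ATP.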 Conditions: MRC5 lung fibroblast viability, qHTS. The source says: NIH Chemical Genomics Center [NCGC]
NIH Molecular Libraries Screening Centers Network [MLSCN]
National Institutes of Environmental Health Sciences [NIEHS]
National Toxicology Program [NTP]
We have developed a 1536-well cell-based assay for quantitative high throughput screening (qHTS) against a number of cell lines to determine in vitro cytotoxicity of small molecules. This particular assay uses the MRC5 cell line which is derived from normal human lung fibroblasts.
NCGC Assay Protocol Summary:
The CellTiter-Glo luminescent cell viability assay (Promega) is a homogeneous method to measure the number of viable cells in culture. The end point readout of this assay is based on quantitation of intracellular ATP, an indicator of metabolic activity, using the luciferase reaction. Luciferase catalyzes the oxidation of beetle Luciferin to oxyluciferin and light in the presence of ATP. The luminescent signal is proportional to amount of ATP present.
Using the CellTiter-Glo luminescent cell viability assay, the amount of cellular ATP was measured in the MRC5 cell line with complete culture medium following compound treatment for 40 hours. The assay was performed in opaque white Kalypsys 1536-well plates. In the screen, tamoxifen and doxorubicin were used as positive controls. Library compounds were measured for their ability to cause acute toxicity in the cell line, as reflected by a decrease in intracellular ATP levels, in a concentration-dependent manner. Data were normalized to the controls for basal activity (DMSO only) and 100% inhibition (100 uM tamoxifen). AC50 values were determined from concentration-response data modeled with the standard Hill equation.
qHTS protocol for CellTiter Glo MRC5 cellular assay
[Step] [Parameter] [Value] [Description]
1. Reagent; 5 uL; 1500 MRC5 cells/well
2. Time; 5 hr; 37 °C incubation
4. Controls; 23 nL; Tamoxifen 0.34 uM to 100 uM & Doxorubicin 0.02 nM to 100 uM
5. Time; 40 hr; 37 °C incubation
6. Reagent; 5 uL; CellTiter Glo reagent
7. Time; 20 min; Room Temperature
8. Detection; Luminescence; Viewlux plate reader
Keywords: cell viability, cytotoxicity, MRC5 cell line, luminescence, NTPHTS, NTPHTS_NCGC, NIEHS, EPA, DSSTox, MLSMR, MLSCN, NIH Roadmap, qHTS, NCGC
On the technique in general: Quantitative high-throughput screening tests each substance at several concentrations.
Take `Cn1c(=O)c2[nH]cnc2n(C)c1=O`: the Potency was > 92 µM (inactive). For the molecule `COc1ccc2c(c1)c(CC(=O)O)c(C)n2C(=O)c1ccc(Cl)cc1`, the Potency was > 92 µM (inactive). Then `CC(COc1ccccc1)N(CCCl)Cc1ccccc1` (stereo not given), with > 92 µM (inactive). Regarding `NS(=O)(=O)c1cc2c(cc1Cl)NCNS2(=O)=O`, the Potency is > 92 µM (inactive). As for `CC(C)C(=O)Nc1ccc([N+](=O)[O-])c(C(F)(F)F)c1`, the figure is > 92 µM (inactive); as for `COc1cc2c(c(OC)c1OC)-c1ccc(OC)c(=O)cc1[C@@H](NC(C)=O)CC2`, > 92 µM (inactive).

For the molecule `Cn1c(=O)c2c(ncn2C)n(C)c1=O`, the Potency was > 92 µM (inactive). As to `CCC1(c2ccccc2)C(=O)NCNC1=O`, the Potency was > 92 µM (inactive).

Turning to `NCCS(=O)(=O)O`, the Potency is > 92 µM (inactive).

Take `COc1ccc(CCN(C)CCCC(C#N)(c2ccc(OC)c(OC)c2)C(C)C)cc1OC` (stereo not given): the Potency was > 92 µM (inactive).

Turning to `Nc1ccn([C@H]2CC[C@@H](CO)O2)c(=O)n1`, the Potency was > 92 µM (inactive). Then `COc1ccc2[nH]cc(CCNC(C)=O)c2c1`, with > 92 µM (inactive). As for `Cc1cn([C@H]2C=C[C@@H](CO)O2)c(=O)[nH]c1=O`, the figure is > 92 µM (inactive). Then `Cc1cn([C@H]2C[C@H](N=[N+]=[N-])[C@@H](CO)O2)c(=O)[nH]c1=O`, with > 92 µM (inactive). On to `O=c1c(-c2ccc(O)cc2)coc2cc(O)cc(O)c12`, for which the Potency is > 92 µM (inactive).

With `CC(C)NCC(O)c1ccc(O)c(O)c1` (stereo not given), the Potency is > 92 µM (inactive). As for `Cc1ccc(-c2cc(C(F)(F)F)nn2-c2ccc(S(N)(=O)=O)cc2)cc1`, the figure is > 92 µM (inactive); as for `Nc1c2c(nc3ccccc13)CCCC2`, > 92 µM (inactive); as for `O=c1[nH]cc(F)c(=O)[nH]1`, > 92 µM (inactive). As for `N[C@@H](Cc1c[nH]c2ccc(O)cc12)C(=O)O`, the figure is > 92 µM (inactive).
